Assay in all cases: NCI-60 one-dose screen, 48 h (100 = growth as untreated, 0 = no growth, -100 = all killed)
Assay [1] deals with HCT-15 colon. The settings on record: 10 µM unless noted.
Assay [2] deals with HT29 colon. The settings on record: 10 µM unless noted.
In assay [3] the test system is SNB-75 CNS. The settings on record: 10 µM unless noted.
Assay [4] has as its system SNB-19 CNS. The settings on record: 10 µM unless noted.
The test system of assay [5] is U251 CNS. The settings on record: 10 µM unless noted.
Assay [6] deals with PC-3 prostate. The settings on record: 10 µM unless noted.
Assay [7] concerns SK-MEL-5 melanoma. To be noted: 10 µM unless noted.
Assay [8] relates to UACC-62 melanoma. To be noted: 10 µM unless noted.
Assay [9] relates to LOX IMVI melanoma. The settings on record: 10 µM unless noted.
For assay [10], the system named is SK-MEL-28 melanoma. The settings on record: 10 µM unless noted.
Assay [11] has as its system SK-MEL-2 melanoma. The settings on record: 10 µM unless noted.
Assay [12] concerns EKVX NSCLC. The settings on record: 10 µM.
For assay [13], the system named is SN12C renal. To be noted: 10 µM unless noted.
Assay [14] relates to UO-31 renal. The settings on record: 10 µM unless noted.
Assay [15] relates to TK-10 renal. To be noted: 10 µM unless noted.
Assay [16] relates to ACHN renal. To be noted: 10 µM unless noted.
Assay [17] has as its system CAKI-1 renal. The settings on record: 10 µM unless noted.
For assay [18], the system named is A498 renal. To be noted: 10 µM unless noted.
The subject of assay [19] is CCRF-CEM leukemia. To be noted: 10 µM.
Assay [20] relates to MOLT-4 leukemia. To be noted: 10 µM unless noted.

About 83,000 compounds went through this panel and 20% of them were active in at least one assay; those are over-represented in the sample as a whole.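 Interpretation: 100, growth as untreated; towards 0, rising growth inhibition; 0, no net growth; 0 to -100, cell death. Compounds scoring below 10 were considered active.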 Unmarked numbers belong to inactive results. Activity calls are given as the source filed them.

On to `O=C1C(Cl)=C(SC2=NCCN2)C(=O)c2ccccc21`, for which the growth in [1] is 83.3%; in [2], 102%; in assay [3] it was 153%; in assay [4], 92.3%; in [5], 63.9%; in assay [6] it was 64.5%. In addition, the growth in [7] was -29.6% (active); in assay [8], 74.3%; in assay [9], 18%; in [10], 78.9%; in [11], 66.7%; in assay [12], 94.4%. Further, the growth in assay [13] is 74%; in [14] it was 48.3%; in [15], 173%; in assay [16], 83.5%; in [17], 93.9%; in assay [18] it was 119%. For the same molecule, the growth in assay [19] was 61.7%; in assay [20], 68.9%.
As for `COc1cccc(CNC(=O)c2cccc(C3CC(=O)c4c(cc(OC)c(OC)c4OC)O3)c2)c1` (stereo not given), the growth in assay [1] was 43.5%; in assay [2] it was 68%; in [3] it was 27.7%; in assay [4], 51.2%; in assay [5], 49.3%; in assay [6], 20.8%. The growth was 59.4% in assay [7]; 24.3% in assay [8]; 44.9% in assay [9]; 65.7% in [10]; 38.5% in assay [11]; 72.4% in [12]. Moreover, the growth in assay [13] was 72.7%; in [14], 51.6%; in assay [15], 87.7%; in assay [16], 47.9%; in assay [17], 77.3%; in assay [18] it was 81.7%. Also, the growth was 13.3% in [19] and 67% in [20].
Take `CCCCCCCCCCCCCCCCCC1=NCCN1CS(=O)(=O)O`: the growth is 41% in [1]; 2.18% (active) in assay [2]; 60.9% in [3]; 80.4% in assay [4]; 64.5% in assay [5]; 39% in assay [6]. In addition, the growth in [7] is 87.3%; in [8] it was 88.9%; in assay [9] it was -2.88% (active); in [10], 103%; in assay [11], 69.9%; in assay [12], 80.1%. For the same molecule, the growth in assay [13] was 53.2%; in [14] it was 16.6%; in assay [15], 89.4%; in assay [16], 47.7%; in [17], 17.3%; in [18], 87.2%. The growth in assay [19] was -5.55% (active); in [20] it was 12.3%.
`CCOC(=O)CCCCCCCCC(=O)OCC`: the growth was 117% in assay [1]; 109% in assay [2]; 102% in [3]; 103% in assay [4]; 97.2% in assay [5]; 101% in assay [6]. In addition, the growth is 107% in [7]; 102% in assay [8]; 96.9% in assay [9]; 110% in assay [10]; 112% in assay [11]; 118% in assay [12]. The growth is 102% in assay [13]; 95.7% in assay [14]; 104% in [15]; 113% in assay [16]; 105% in [17]; 93.9% in assay [18]. Further, the growth in assay [19] was 107%; in [20], 95.2%.
`Clc1ccc(N/N=C(/c2ccccc2)c2ccccn2)nc1`: the growth in [1] was 16.2%; in [2] it was 36.1%; in assay [3], 43.4%; in [4], 60.1%; in assay [5] it was 42.1%; in assay [6], 35.5%. The growth in assay [7] is 25.3%; in assay [8] it was 32.5%; in [9] it was 21.5%; in [10] it was 51.9%; in assay [11] it was 63.5%; in assay [12] it was 18.5%. The growth in assay [13] is 47.3%; in assay [14], 28.3%; in [15] it was 37.3%; in [16] it was 24.1%; in [17], 36.2%; in assay [18], 52.7%. Besides, the growth in assay [19] was 14.2%; in assay [20] it was 6.84% (active).
Consider `O=C1/C(=C/c2ccc(Cl)cc2)CCC/C1=C\c1ccc(Cl)cc1`, for which the growth in assay [1] was 80.9%; in assay [2], 6.8% (active); in assay [3], 90.1%; in assay [4], 92.5%; in [5], 14.7%; in assay [6], 90.8%. For the same molecule, the growth in assay [7] was 84.6%; in assay [8], 80.5%; in [9] it was -67.7% (active); in assay [10], 110%; in [11], 117%; in assay [12], 89.2%. Also, the growth was 92% in assay [13]; 74.1% in assay [14]; 123% in assay [15]; 95% in [16]; 89.4% in assay [17]; 105% in assay [18]. The growth is 78.1% in assay [19] and 80.2% in assay [20].
Take `O=C(O)/C(Br)=C/c1c[nH]c2ccc(Br)cc12`: the growth was 114% in assay [1]; 106% in assay [2]; 105% in assay [3]; 126% in assay [4]; 105% in [5]; 123% in assay [6]. Moreover, the growth in [7] was 107%; in assay [8], 104%; in assay [9], 101%; in assay [10] it was 63.7%; in assay [11], 99%; in [12] it was 119%. Moreover, the growth in [13] was 108%; in [14], 88.8%; in assay [15], 117%; in [16], 104%; in [17] it was 97.6%; in assay [18], 132%. The growth is -46.1% (active) in assay [19] and 31.8% in assay [20].
Regarding `COc1cc(OC)c2c(=O)cc(-c3ccccc3)oc2c1`, the growth in [1] is 105%; in assay [2] it was 97.1%; in assay [3], 91.8%; in [4] it was 94.3%; in [5], 92.2%; in assay [6], 81.1%. For the same molecule, the growth was 95.9% in assay [7]; 77.7% in assay [8]; 97.5% in assay [9]; 106% in assay [10]; 103% in assay [11]; 103% in assay [12]. Also, the growth was 93% in assay [13]; 70.2% in assay [14]; 85.9% in [15]; 103% in assay [16]; 86.4% in assay [17]; 77.1% in assay [18]. For the same molecule, the figures for the growth in assay [19] and in assay [20] were 26.9% and 80.4%, respectively.

(Values after PubChem BioAssay (NCI).)
